Only some compounds are listed: those with a hit (about 17% of all), similar ones and a draw of the others.
TDP1 cell CPT: growth inhibition of DT40 Tdp1-/-;hTDP1 cells with camptothecin (screen for TDP1 inhibitors); chicken DT40 Tdp1-/-;hTDP1 cells + 20 nM CPT, ATP luminescence, 48 h; Potency, µM (titrated, usually from 46.2 µM), without a hit: at the top dose activity change, negative = growth inhibition, hits mostly inhibitors; 420,000 compounds, 12% hits; also: % is scaled to controls: 0 for no effect and ±100 for the full control effect; nearly all actives have a fitted effect of over 55% in size
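Cell growth measured by CellTiter-Glo luminescence after a minimum 48 h, 37 C compound exposure with 20 nM CPT in Tdp1-knockout DT40 cells stably expressing hTDP1, seeded 400/well; qHTS titration format.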
ClpP mod: qHTS Assay for Activators of ClpP; ATP-dependent Clp protease proteolytic subunit (Bacillus subtilis (strain 168)), P80244; purified B. subtilis ClpP, FRET peptide cleavage, 20 min; Potency, µM (highest dose often 57.5 µM), inactives show at the top dose activity change, negative = active; 340,000 compounds, 1.9% hits; AID 651965, 2013; active = well fitted falling curve with a large enough effect; inconclusive = small, poorly fitted or top-dose-only effect; inactive = no such curve, though single readings can be large or run the other way; also: the source files actives as falling curves though it sought activators and does not explain the sign; nearly all actives have a fitted effect of over 65% in size
Target sequence (P80244 whole entry, looked up): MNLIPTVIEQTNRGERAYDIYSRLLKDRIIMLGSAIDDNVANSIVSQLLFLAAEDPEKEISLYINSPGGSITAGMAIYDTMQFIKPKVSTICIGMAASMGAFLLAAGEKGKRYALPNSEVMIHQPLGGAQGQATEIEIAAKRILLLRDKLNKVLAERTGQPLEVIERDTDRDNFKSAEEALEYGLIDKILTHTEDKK
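Buffer: 100 mM Tris/HCl pH8, 100 mM KCl, 0.05% low protease BSA, 2.5% glycerol, 0.01% Tween-20. ClpP 10 microg/mL final; 20 min RT; delta FRET normalized to ADEP and DMSO controls.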
TDP1 block: inhibitors of human tyrosyl-DNA phosphodiesterase TDP1 | recombinant TDP1, AlphaScreen DNA substrate cleavage | Potency, µM (series often up to 130 µM), for the others: top-dose activity change, negative = inhibition, usual class: inhibitors | 350,000 compounds, 0.28% hits; also: % is scaled to controls: 0 for no effect and ±100 for the full control effect; nearly all actives have a fitted effect of over 40% in size
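AlphaScreen read-out: signal falls as enzyme removes the 3' tyrosine-FITC from a 5'-biotinylated DNA oligo (15 nM, 5 min, RT). Enzyme was E. coli-made recombinant Tdp1 at 1 nM, exposed to compound for 15 min beforehand; beads 10 ug/ml, 10 min.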
DT40 TDP1 no CPT: qHTS for Inhibitors of human tyrosyl-DNA phosphodiesterase 1 (TDP1): qHTS in cells in absence of CPT | DT40 Tdp1-/- hTDP1 cells, no CPT, ATP luminescence, 48 h | 420,000 compounds, 15% hits | Potency, µM (highest dose often 46.2 µM), inactives show at the top dose activity change, negative = growth inhibition, actives largely listed as inhibitors; also: % is scaled to controls: 0 for no effect and ±100 for the full control effect; nearly all actives have a fitted effect of over 55% in size
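Chicken DT40 Tdp1-/- cells stably complemented with human TDP1 were seeded at 400 cells/well with DMSO in place of 20 nM camptothecin. After compound pinning, cells grew at least 48 hr at 37 °C; viability read by CellTiter-Glo luminescence.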
Starred values were filed as active, the others as inactive; ? = inconclusive; · = not tested or not shown; [ ] = another dose, or the depositor's remark. Unless noted, calls follow the shape of the dose curve; as a rule, active = well fitted curve in the direction sought with a large enough effect; inconclusive = small, poorly fitted or top-dose-only effect, or another doubt; inactive = no such curve, though single readings can be large; an effect the other way counts as inactive or inconclusive. Potency is read from the fitted curve at half-maximal effect.

SMILES | TDP1 cell CPT | ClpP mod | TDP1 block | DT40 TDP1 no CPT
O=C(NCC(=O)N1CC=C(c2ccccc2)CC1)c1ccccc1Br | ? | 1.1% | 3.5% | 20.6µM*
O=C(N/N=C/c1ccc(Cl)cc1)c1cc2c(s1)-c1ccccc1CC2 | 3.66µM* | 28.2µM* | -5.6% | 5.17µM*
Fc1ccc(-c2nn(-c3ccccc3)cc2CNCc2ccccc2)cc1 | ? | · | 1.2% | ?
O=C1CC(N2CCN(c3ccc(O)cc3)CC2)C(=O)N1c1ccc2c(c1)OCO2 (stereo unspecified) | 0.2% | · | -2.7% | -12.0%
CCC(Sc1nc2sc(C(=O)OC)c(C)c2c(=O)n1N)C(=O)N(CC)CC (stereo unspecified) | ? | 5.5% | 4.2% | 13µM*
CCCNC(=O)Nc1cc(OC)c(OC)cc1Cc1nccc2cc(OC)c(OC)cc12 | -1.6% | -2.9% | · | 9.0%
CCc1sc(N(C(=O)Cc2ccccc2)c2ccccc2F)nc1-c1ccc(C)cc1 | ? | -0.7% | -3.0% | 16.4µM*
COCc1cn(CC(C)n2c(=O)c3ccccc3n2Cc2cc(C(C)C)no2)nn1 (stereo unspecified) | 17.6% | 4.4% | · | 2.9%
CC(=O)c1ccc(NC(=O)CSc2nc3nn(-c4ccccc4)c(=O)c-3c3n2CCCCC3)cc1 | 25.9µM* | 1.5% | · | 16.4µM*
C/C=C(\C)C(=O)NCCN1C2=NC[C@@H](C)N2C[C@H]1Cc1ccc(O)cc1 | 0.5% | -5.2% | 3.8% | 1.7%
Cc1sc2ncnc(N3CCC(C(=O)NNC(=O)c4ccccc4Cl)CC3)c2c1C | 14.6µM* | -5.1% | 6.0% | 20.6µM*
CCCc1nnc(NC(=O)CCC(=O)N2CCN(CCOc3ccc(C)cc3)CC2)s1 | ? | -0.5% | 6.8% | ?
CCCCNC(=O)[C@@H]1CC=C[C@@H]2CCN(Cc3ccc(Cl)c(Cl)c3)C(=O)[C@@H]21 | 11.2µM* | 0.1% | · | 8.91µM*
CC1=Nc2cc(C(=O)N3CCCC3)ccc2Sc2ccc(C)cc21 | 4.0% | 0.0% | 2.8% | ?
CC(C)(C)c1ccc(NC(=O)COC(=O)C2(C)CC2(Cl)Cl)cc1 (stereo unspecified) | ? | 1.1% | 2.5% | 23.1µM*
COc1ccc2c(C)cc3n[nH]c(=S)n3c2c1 | -26.1% | -21.9% | 8.2% | -22.5%
COc1ccc(CC(=O)Nc2ccc(N(C)C)c3ccccc23)cc1 | ? | -0.7% | · | ?
COc1ccc(CCN(C(=O)C(F)(F)F)C(C(=O)NC2CCCC2)c2cccs2)cc1 (stereo unspecified) | 6.51µM* | 0.5% | -9.9% | 6.51µM*
COCCNC(=O)C1(C)CCCN(C(=O)c2c(-c3ccccc3)noc2C)C1 (stereo unspecified) | -3.4% | 0.1% | · | -12.1%
COc1ccc(CNc2nc(-c3ccccc3OC)nc3ccccc23)c(OC)c1 | 23.1µM* | · | 3.6% | 9.2µM*
COC(=O)NC(CC(C)=O)c1ccco1 (stereo unspecified) | · | · | 12.2%[21 µM] | ·
CCOC(=O)c1c(C)oc2ccc(N(C(C)=O)S(=O)(=O)c3c(C)cc(C)cc3C)cc12 | · | -2.9% | · | ·
Cc1cc(C)cc(NC(=O)c2oc3ccc4c(c3c2C)C(=O)CC(C)(C)O4)c1 | ? | -18.5% | 2.6% | ?
O=C(NC1CCCCC1)c1ccc2c(c1)N(Cc1ccccc1Cl)C(=O)c1ccccc1S2 | -19.7% | -3.1% | -4.7% | ?
CC(C)(C)c1ccc(S(=O)(=O)N2CCC(c3ccncc3)CC2)cc1 | 13µM* | 0.3% | -2.5% | 8.2µM*
SMILES | TDP1 cell CPT | ClpP mod | TDP1 block | DT40 TDP1 no CPT
COc1cc(C(=O)N2c3ccccc3CCC2C)cc(OC)c1OC (stereo unspecified) | 18.4µM* | 0.0% | · | 9.2µM*
COc1ccc(-c2noc(COC(=O)c3ccco3)n2)cc1OC | -17.8% | 1.6% | -1.1% | 0.9%
COc1ccc2[nH]c(C)c(C(=O)CN3CCN(C/C=C/c4ccccc4)CC3)c2c1 | 18.4µM* | 0.6% | · | ?
O=C(NCC(c1ccc2c(c1)OCO2)N1CCN(c2ccccc2)CC1)c1ccc(F)c(F)c1 (stereo unspecified) | 5.17µM* | -1.4% | 9.9% | 2.31µM*
CCOC(=O)c1cccc(NC(=O)C2CCCN(S(=O)(=O)c3c(C)nn(C)c3C)C2)c1 (stereo unspecified) | 20.6µM* | -0.2% | -3.7% | ?
CCOc1ccc(CCNC(=O)c2ccc3c(Cl)c4c(nc3c2)CCCC4)cc1 | ? | -7.3% | 4.6% | 23.1µM*
CCC(C)Nc1nc2c(c(=O)[nH]c(=O)n2C)n1Cc1ccc(F)cc1 (stereo unspecified) | -10.3% | -1.4% | · | ?
CC(C)/C=N/NC(=O)c1cccc(N2CCCC2=O)c1 | -7.2% | 0.2% | -5.3% | 2.6%
O=C(NCCCC1CCCC1)C1CCC(=O)N(Cc2ccc(Cl)cc2)C1 (stereo unspecified) | ? | 0.7% | -2.9% | ?

Screening results (PubChem BioAssay)
